Among the data in ChEMBL document CHEMBL4513216, “Probing the Open Global Health Chemical Diversity Library for Multistage-Active Starting Points for Next-Generation Antimalarials” (ACS Infect Dis, 2020) are INHIBITION values, retold here.

SMILES strings stand for the structures. Screen size: about 69,000 compounds; about 8,600 (12%) showed an effect of 50% or more. This excerpt belongs to a sample that is enriched for strong results.

For this test, the system named is Plasmodium berghei. As to the kind of experiment: Screen against P. berghei liver stage (PbLuc), transformed with Luciferase, at 10uM. It counts as functional, HepG2. Particulars: tested at 10 uM.
On to `CCOc1ccnc(N2CCCN(c3nc(CC)ns3)CC2)n1`, for which the INHIBITION came out at -12.5%.
As to `Cc1nc(N(C)C)nc(NCCc2c[nH]cn2)c1C`, the INHIBITION was -38%.
As for `Cc1ncc(S(C)(=O)=O)c(N(C)CCCc2cnn(C)c2)n1`, the figure is 29.1%.
As for `CC(=O)c1ccc(S(=O)(=O)N2CCCC2CN2CCCC2)cc1` (configuration not stated), the figure is 51.1%; as for `O=C(Nc1nnc(C(F)F)s1)N[C@H](CCO)c1ccccc1`, 20.9%.
As for `COCC(=O)N1CCC2(C1)c1ccccc1S(=O)(=O)N2CCC(C)C` (configuration not stated), the figure is -14.2%.
Consider `Cc1nc(C(=O)N2CCN(C(=O)C3CCC3)[C@@H]3CS(=O)(=O)C[C@@H]32)cs1`, for which the INHIBITION is recorded as 33.1%.
As for `CC1(C)CN(C(CNC2=NCCN2)c2ccc(Cl)cc2)CCO1` (configuration not stated), the figure is 1.84%; as for `CCOC(=O)N1CCc2ccccc2C12CCNCC2`, 50.4%; as for `CN(C1CCN(C(=O)NCCc2ccc(F)cc2F)CC1)S(C)(=O)=O`, 39.7%.
Under `NC(=O)c1cncc(N2CCN(Cc3cccc4nsnc34)CC2)n1` stands -47.8%; under `CCN1CCN(Cc2nc(CCc3ccccc3)n[nH]2)CC1`, 56.5%; under `O=C1NCCc2c1sc1ccc(C(=O)N3CC[C@H](CO)[C@H](O)C3)cc21`, 12.1%.
Under `CCOc1ncnc2c1CCN(C(=O)CN(C)C)CC2` stands 42.3%.
With `CCCN1CCN(Cc2cccc(OC(C)C)c2)[C@H]2CS(=O)(=O)C[C@H]21`, the INHIBITION is recorded as 40.1%.
Under `Cn1ccc2c(-c3cc(N)nc(N4CCOCC4)n3)ccnc21` stands 18.8%.
Under `O=S1(=O)NC(c2ccnc(N3CCCCC3)n2)=Nc2ccccc21` stands 25.8%; under `CS(=O)(=O)NCCn1ccc(-c2cccs2)n1`, 22.5%; under `CC1CCN(CC(O)CN2CCn3c(nnc3C3CC3)C2)CC1` (configuration not stated), 12.3%.
As for `CN(C1CCCCC1)S(=O)(=O)N1CCN(Cc2ccco2)CC1`, the figure is 40%; as for `CN1CCN(C2CCN(CCOc3ccccc3)CC2)C1=O`, 40.2%; as for `c1cc(-c2ccc3c(c2)CCC32CCN(c3nncs3)CC2)ccn1`, 62.8%.
For the molecule `CCn1nc(C)c2nnn(CC(=O)Nc3ccc(C)cc3)c(=O)c21`, the INHIBITION is given as 29.2%.
Consider `C[C@@H]1CN(C(=O)C2(Cn3cccn3)CC2)CC[C@@]1(O)C1CC1`, for which the INHIBITION is 24.205%.
Under `CCn1c(C)nnc1SCCNc1cc(N2CCOCC2)ncn1` stands 14%.
On to `COc1ccc(C(=O)CCC(=O)NCc2c(C)noc2C)cc1F`, for which the INHIBITION is given as 64.1%.
As for `Cc1ccc(CN2CCn3c(C(=O)N(C)C)cnc3C2)s1`, the figure is 42.1%; as for `CS(=O)(=O)N1CC[C@H]2O[C@H](C(=O)NCCc3ccncc3)CC[C@H]21`, -35.9%; as for `Cc1ccc(C(N)=O)c(N2C[C@H]3OC(=O)N(C4CCCC4)[C@H]3C2)n1`, -14.1%.
As for `CC(Nc1ncnc2c1NC(=O)CN2)c1ccccn1` (configuration not stated), the INHIBITION was 14.3%.
As for `Cc1cc(CN2CCCn3nc(CCC(=O)O)cc3C2)ccc1F`, the figure is 60.2%.
Under `COc1ccc(C(=O)NCCCNc2ncccn2)c(OC)c1` stands 30.8%; under `CN(CCO)Cc1cc(Cl)ccc1OCC(O)CN1CCCCCC1` (configuration not stated), -26.8%.
As for `CCOc1ccc(Cl)cc1CCNC(=O)c1ccc(=O)n(C)c1`, the figure is -10.8%.
For `Cn1ccc(C(=O)Nc2cc(F)ccc2OCC2CCCO2)cc1=O` (configuration not stated), the INHIBITION amounted to 15.6%.
As for `CNC(=O)C1(C)CN(S(=O)(=O)c2cccc(OC)c2)CCO1` (configuration not stated), the figure is 11.175%; as for `Cc1nc(NCC2CC2)nc2c1COCC21CCN(C)C1` (configuration not stated), 31.3%; as for `Cc1ccc(N2CCCN(C(=O)CCC3CCCO3)CC2)nn1` (configuration not stated), -14.6%.
On to `Cc1nonc1-c1nc(C(C)C)nn1-c1ccc2c(c1)OCO2`, for which the INHIBITION was found to be 82%.
As to `COCCN1CCC1c1cc(N)nc(C)n1` (configuration not stated), the INHIBITION turned out to be 26.7%.
With `CC(=O)N1CCN(Cc2nnc(C(C)(C)C)o2)CC1`, the INHIBITION was -33.2%.
Under `O=C(CN1CCOC(CNc2cccnn2)C1)N1CCCCC1` (configuration not stated) stands -55.4%.
Under `O=C(CCc1ccsc1)Nc1ccnn1C1CCS(=O)(=O)C1` (configuration not stated) stands 54.3%; under `Nc1nccc(N[C@H]2CN(CC(=O)NC3CCCCC3)C[C@@H]2C2CC2)n1`, 56.2%.
Turning to `CC(C)(C)c1cc(=O)n2c(n1)SCC(C(=O)NCc1ccccn1)C2` (configuration not stated), the INHIBITION was 29.1%.
Under `Cn1cccc1C(=O)NC1CCN(c2ccc(OC(F)(F)F)cc2)CC1` stands 64.9%; under `O=c1[nH]c2c(-c3ccccn3)nsc2c(=O)n1CC1CC1`, 7.3%.
As for `COCCCN1CC2(CCN(C(=O)c3ccc(=O)n(C)c3)CC2)CC1=O`, the figure is -14.7%.
Under `Cc1nc(CN2C(=O)COC3(CCN(Cc4ccco4)CC3)C2C)cs1` (configuration not stated) stands -4.86%; under `COc1ccccc1C1(CNc2snc(Cl)c2C#N)CCOCC1`, 53.4%; under `CN1CCN(CCCNC(=O)C2CCCCC2)CC1`, -24%.
For `CSCC(=O)N1CCCN(c2ccccc2C)CC1`, the INHIBITION turned out to be 84.5%.
As for `CN(C)C(=O)CCS(=O)(=O)Cc1cc(Cl)c2c(c1)OCO2`, the figure is 44.3%.
As for `NC1CCN(C(=O)c2cnc(Cc3c(Cl)cccc3Cl)nc2O)C1` (configuration not stated), the figure is 51.3%; as for `CC(=O)c1cc(CN2CCCC23CCN(c2ccccn2)CC3)cs1`, 12.7%; as for `CC(Cn1cncn1)NC(=O)Nc1ccc(F)cc1OCC1CC1` (configuration not stated), -21.1%.
As for `Cc1cc(N(C)Cc2ncc(-c3ccccc3C(=O)O)s2)ncn1`, the figure is 5.6045%.
